PubChem BioAssay (NCI)
The panel holds about 79,000 compounds, 15% with a hit somewhere; the sample as a whole holds those more often. The source made the active and inactive calls. Rule as the data show it: active = growth inhibition above about 70%; inactive = the rest.

Test: NCI Yeast Anticancer Drug Screen. Data for the rad50EPP+ strain (AID 151);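 also: 0% = growth of vehicle-treated control cultures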
Details: S. cerevisiae rad50 mutant strain, active compounds read high
Method: Growth inhibition of yeast strains with defined genetic alterations is measured as a screen for potential anti-cancer activity. Selected strains with alterations in DNA damage repair or cell cycle control were exposed to compounds and growth inhibition was measured relative to vehicle treated controls. The strain used in this assay is rad50EPP+

Measured: growth inhibition

COc1cccc(C(c2cc3c(cc2O)OCO3)N2CCOCC2)c1OC (stereo not given)
inactive: at 1.2 µM -6% | at 3.7 µM -7% | at 11.0 µM 0% | at 33.0 µM 11% | at 100.0 µM 56%

C/C=C/[P+](c1ccccc1)(c1ccccc1)c1ccccc1
inactive: at 1.2 µM 13% | at 3.7 µM 2% | at 11.0 µM -4% | at 33.0 µM 0% | at 100.0 µM 16%

S=C1SCN(CCc2ccccc2)CN1CCc1ccccc1
inactive: at 1.2 µM 26% | at 3.7 µM 51%
active: at 11.0 µM 85% | at 33.0 µM 92% | at 100.0 µM 81%

Cc1ccc(Nc2n[nH]c(=S)s2)cc1
inactive: at 1.2 µM -13% | at 3.7 µM -10% | at 11.0 µM -11% | at 33.0 µM 6% | at 100.0 µM 68%

S=c1cn[nH]c2ccc(Br)cc12
inactive: at 1.2 µM -2% | at 3.7 µM -1% | at 11.0 µM 17%
active: at 33.0 µM 70% | at 100.0 µM 83%

CCCCCCSc1nc(COC(=O)NC)c(COC(=O)NC)n1C
active: at 100.0 µM 87%
inactive: at 1.2 µM -3% | at 3.7 µM -6% | at 11.0 µM -6% | at 33.0 µM 5%

Clc1cc(-c2ccccc2)nc2ccccc12
active: at 33.0 µM 77% | at 100.0 µM 90%
inactive: at 1.2 µM 7% | at 3.7 µM 27% | at 11.0 µM 56%

Nc1nc(F)nc2c1ncn2C1OC(COP(=O)(O)O)C(O)C1O (stereo not given)
inactive: at 1.2 µM 3% | at 3.7 µM 12% | at 11.0 µM 26% | at 33.0 µM 43% | at 100.0 µM 67%
